# High-throughput results from PubChem BioAssay.
# PAFAH1B2 inh: PAFAH1B2 enzyme inhibitors, primary screen, biochemical, fluorescence polarization, human | recombinant PAFAH1B2, FP-rhodamine activity probe | inhibition, % at 3.39 µM | 1.2% of 340,000 active;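 active = inhibition above the mean of all tested compounds plus 3 SD, cut at about 24% in these data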;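 also: 0% = enzyme with DMSO and 100% = wells lacking PAFAH1B2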
# Target sequence (P68402 whole entry, looked up): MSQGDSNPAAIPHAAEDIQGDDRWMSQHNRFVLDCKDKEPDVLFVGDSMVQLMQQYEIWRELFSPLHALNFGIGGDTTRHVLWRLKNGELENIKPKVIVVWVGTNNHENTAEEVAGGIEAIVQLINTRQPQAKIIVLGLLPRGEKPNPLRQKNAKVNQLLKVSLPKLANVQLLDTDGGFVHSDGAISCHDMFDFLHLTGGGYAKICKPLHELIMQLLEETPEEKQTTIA
# PAFAH2 FP inh: PAFAH2 enzyme inhibitors, primary screen, biochemical, fluorescence polarization, human; inhibition, % at 3.39 µM; 0.99% of 340,000 active; AID 492956, 2010; Platelet-activating factor acetylhydrolase 2, cytoplasmic (Homo sapiens), Q99487; recombinant PAFAH2, FP-rhodamine activity probe;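 active = inhibition above the mean over all tested compounds plus 3 SD, cut at about 30% in these data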;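 also: inhibitors block probe labeling of enzyme so polarization drops; 0% = enzyme with DMSO and 100% = wells lacking PAFAH2 protein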
# TCR-CD3 inh: inhibitors of human TCR-CD3 interaction, primary screen, biochemical, fluorescence, TAMRA-labeled TCR probe. T-cell receptor (TCR). inhibition, % at 9.4 µM. 0.37% of 360,000 active; in the data active = inhibition above about 19%;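 also: recombinant mutant TCR 2C K166C tagged with TAMRA read by polarization; 0% = receptor in buffer alone and 100% = receptor with positive control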
# PAFAH1B3 inh: PAFAH1B3 enzyme inhibitors, primary screen, biochemical, fluorescence polarization, human; inhibition, % at 3.39 µM; AID 492972, 2010; 0.28% of 340,000 active; recombinant PAFAH1B3, FP-rhodamine probe;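 active = inhibition above the screen-wide average of all tested compounds plus 3 SD, cut at about 25% in these data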;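 also: 0% = enzyme with DMSO only and 100% = wells lacking PAFAH1B3 protein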
# pPAFAH FP inh: pPAFAH enzyme inhibitors, primary screen, biochemical, fluorescence polarization, human; Platelet-activating factor acetylhydrolase (Homo sapiens), Q13093; recombinant pPAFAH, FP-rhodamine probe fluorescence polarization; 1.5% of 330,000 active; inhibition, % at 3.39 µM;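 active = inhibition above the mean inhibition across the screen plus 3 SD, cut at about 25% in these data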;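 also: inhibitors block binding of the rhodamine activity-based probe so polarization drops; 0% = enzyme with DMSO and 100% = wells lacking pPAFAH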
# Starred values were filed as active, the others as inactive; / = no result shown. Compounds with a hit are over-represented: about 2.7% of the library has one in this group of screens.
SMILES,PAFAH1B2 inh,PAFAH2 FP inh,TCR-CD3 inh,PAFAH1B3 inh,pPAFAH FP inh
CSc1nc(NCCN(C)C)c2sc3nc(-c4ccco4)c4c(c3c2n1)CCC4,3,2,-3,-2,/
COC1=C/C(=C/c2c(N)n3nc(-c4ccc(C)cc4)sc3nc2=O)C=CC1=O,28*,13,9,18,/
COc1ccc(/C=N/N=C2/NC(=O)C(CC(=O)O)S2)cc1OCc1ccccc1Cl (stereo not given),2,-2,13,-2,8
CC(=O)Nc1ccc(C(=O)OCC(=O)N2CCCC2)cc1,6,-1,-7,0,4
CC(=O)N(\C=C/C=C/C=C1\Sc2ccccc2C1=O)c1ccccc1,-43,-93,-14,-78,30*
COc1ccc(/C=N/NC(=O)c2ccc(CN3C(=O)c4cccc5cccc3c45)cc2)cc1O,27*,-34,-1,25,5
O=C(COC(=O)c1c[nH]c2ccccc12)Nc1cccc(F)c1,-1,81*,4,9,25*
Cc1ccc(OCC(=O)NNC(=S)NC(=O)c2ccc(Br)o2)c(C)c1,7,6,13,5,/
C[C@H](CO)N1C[C@H](C)[C@@H](CN(C)C(=O)Nc2ccc(C(F)(F)F)cc2)Oc2c(NC(=O)Nc3ccc(C(F)(F)F)cc3)cccc2C1=O,51*,-51,20*,-41,-15
COC(=O)[C@]1(CC(C)C)NC=C(C(=O)c2ccccc2)[C@@H]1c1cccs1,/,/,-1,/,/
O=C(CCSCc1ccc(Cl)cc1)NC1CCCC1,27*,-2,2,1,4
Cc1ccc(C)c(C(=O)N(Cc2nc(-c3ccc(Cl)cc3)no2)C(C)C)c1,-1,4,4,1,27*
Cc1nc2c(C(=O)NCc3ccc4c(c3)OCO4)c[nH]n2c(=O)c1Cl,4,7,-2,13,21
O=C(c1ccc2c(=O)n(Cc3ccccc3)c(=S)[nH]c2c1)N1CCCC1,26*,7,-1,6,9
O=C1/C(=C\c2cc(Br)cc(Br)c2O)SC(=S)N1Cc1ccccc1,-40,-17,/,-59,12
CN(C(=S)Nc1ccc(Oc2ccccc2)cc1)c1ccc(O)cc1,5,-9,2,8,27*
Cc1ccc(C(=O)c2coc3ccc(O)c(Cl)c23)cc1,1,10,1,7,3
C/C=C(\C)C(=O)OC1[C@H](OC(C)=O)C2(CO)C(CC1(C)C)C1=CCC3C4(C)CCC(O[C@@H]5O[C@H](C(=O)O)[C@@H](O[C@@H]6O[C@H](CO)[C@@H](O)[C@H](O)[C@H]6O)[C@H](O)[C@H]5O[C@H]5O[C@H](CO)[C@@H](O)[C@H](O)[C@H]5O)[C@](C)(CO)C4CCC3(C)[C@]1(C)C[C@H]2O (stereo not given in full),-11,9,/,2,/
COc1ccccc1C(=O)NC(CCSC)C(=O)NCc1ccncc1 (stereo not given),1,4,3,-2,0
Fc1ccccc1CNCc1ccc2c(c1)OCO2,5,3,0,0,0
CCCC(=O)C1=C(O)C(C(=O)OC)C(C)(C)CC1=Nc1ccc(N)cc1 (stereo not given),0,0,0,0,1
CC[C@]12c3[nH]c4cc(-c5ccco5)ccc4c3CCN1C(=O)[C@@H](CC(=O)NCCCOC)C[C@@H]2C(=O)N1CCN(C(=O)c2ccco2)CC1,7,5,-1,6,15
COc1ccc2[nH]c3c(N4CCc5ccccc5C4)ncnc3c2c1,10,10,5,15,33*
CCOc1ccc(N2CSC3=C(C#N)C(c4ccco4)CC(=O)N3C2)cc1 (stereo not given),-5,7,15,5,48*
Nc1nc2ccccc2cc1C(=O)NCc1ccc(-c2ccccc2)cc1,/,/,3,/,/
SMILES,PAFAH1B2 inh,PAFAH2 FP inh,TCR-CD3 inh,PAFAH1B3 inh,pPAFAH FP inh
COc1cc(/C=N/NC(=O)CSc2cc(C)c(Br)cc2C)ccc1O,1,2,4,9,8
CC(C)(C)c1ccc(OCC(=O)NNC(=S)NC(=O)c2ccccc2[N+](=O)[O-])c(Br)c1,39*,12,13,6,29*
CN(C)CCCn1c(SCC(=O)Nc2sc3c(c2C#N)CCCC3)nnc1-c1ccncc1,4,-2,2,-6,2
COc1ccc(NS(=O)(=O)c2ccc(O)c(C(=O)OCC(=O)Nc3ccc4c(c3)OCCO4)c2)cc1,10,10,-3,3,32*
Cc1ccc(NC(=O)COC(=O)c2ccc([N+](=O)[O-])s2)c(C)c1,16,39*,-5,28*,11
Cc1ccc(S(=O)(=O)Oc2ccc(/C=N/NC(=O)c3nn(C)cc3[N+](=O)[O-])cc2)cc1,28*,-3,-8,-4,2
CCCCC(CC)c1nnc(NC(=O)c2cccs2)s1 (stereo not given),27*,7,-2,15,/
O=C(O)c1cc(NN=Nc2cccc(S(=O)(=O)O)c2)cc([N+](=O)[O-])c1,3,6,7,8,10
